Consider 40 compounds from PubChem BioAssay (NCATS).

Records with an inconclusive call do not appear. Where a call stands in place of a potency, no number is given. Active and inactive are the calls of the source. The call rests on the fitted dose curve; in most records, active means well fitted inhibition curve with a large enough effect; inconclusive means small, poorly fitted or top-dose-only effect; inactive means flat fitted curve, though single readings scatter.
Potency means the concentration at half of the fitted maximal effect.

Voltage-gated inwardly rectifying potassium channel KCNH2 (Homo sapiens), sequence (Q12809 whole entry, looked up): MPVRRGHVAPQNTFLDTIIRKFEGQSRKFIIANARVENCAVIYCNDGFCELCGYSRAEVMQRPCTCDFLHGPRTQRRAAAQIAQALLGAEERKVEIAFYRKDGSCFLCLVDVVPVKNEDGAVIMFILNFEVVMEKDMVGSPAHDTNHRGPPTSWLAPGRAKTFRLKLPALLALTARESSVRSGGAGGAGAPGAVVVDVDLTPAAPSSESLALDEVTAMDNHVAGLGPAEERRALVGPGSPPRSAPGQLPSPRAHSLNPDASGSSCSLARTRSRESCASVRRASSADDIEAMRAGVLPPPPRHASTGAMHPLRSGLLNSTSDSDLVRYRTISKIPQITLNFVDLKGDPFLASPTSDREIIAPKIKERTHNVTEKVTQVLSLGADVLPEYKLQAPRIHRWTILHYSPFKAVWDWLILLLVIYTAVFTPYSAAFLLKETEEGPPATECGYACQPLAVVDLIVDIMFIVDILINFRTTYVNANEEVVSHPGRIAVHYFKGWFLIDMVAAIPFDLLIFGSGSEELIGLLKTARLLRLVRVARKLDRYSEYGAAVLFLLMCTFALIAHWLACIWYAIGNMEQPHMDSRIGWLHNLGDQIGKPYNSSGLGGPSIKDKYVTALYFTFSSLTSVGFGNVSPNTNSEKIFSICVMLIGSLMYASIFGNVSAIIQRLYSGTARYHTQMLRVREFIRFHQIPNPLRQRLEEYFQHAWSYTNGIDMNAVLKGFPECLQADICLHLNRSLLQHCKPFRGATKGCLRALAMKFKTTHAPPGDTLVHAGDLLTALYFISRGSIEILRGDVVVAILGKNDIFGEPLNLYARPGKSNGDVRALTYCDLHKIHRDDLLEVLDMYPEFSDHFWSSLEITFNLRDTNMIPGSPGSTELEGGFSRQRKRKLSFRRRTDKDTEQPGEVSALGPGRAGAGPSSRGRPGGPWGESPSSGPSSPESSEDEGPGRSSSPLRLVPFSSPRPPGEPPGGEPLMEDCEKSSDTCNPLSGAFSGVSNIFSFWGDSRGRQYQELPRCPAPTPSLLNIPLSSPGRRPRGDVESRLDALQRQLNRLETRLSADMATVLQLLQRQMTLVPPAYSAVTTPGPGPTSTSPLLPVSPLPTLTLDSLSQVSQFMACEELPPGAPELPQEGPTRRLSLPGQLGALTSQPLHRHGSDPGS

This assay addresses Voltage-gated inwardly rectifying potassium channel KCNH2 (Homo sapiens) (UniProt Q12809). Nature of the assay: qHTS Assay for Small Molecule Inhibitors of the Human hERG Channel Activity (AID 588834).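 Further: lower thallium flux fluorescence means stronger hERG block; nearly all actives have a fitted effect of over 50% in size.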 The note with it: U2OS BacMam hERG, FluxOR thallium flux fluorescence; series mostly up to 46.1 µM. The text has this:
NIH Chemical Genomics Center [NCGC]
National Institutes of Environmental Health Sciences [NIEHS]
National Toxicology Program [NTP]
We have developed a 1536-well cell-based assay for quantitative high throughput screening (qHTS) to determine in vitro hERG channel blockage as a measure of cardio toxicity with small molecules. This particular assay uses the U2OS cell line which is derived from human osteosarcoma.
NCGC Assay Protocol Summary:
HERG assay (FluxORTM thallium flux assay) was initially developed by Invitrogen/Molecular Probes, and then miniaturized into 1536-well plate in a homogeneous format by NCGC. This assay measures the activity of potassium channel using thallium dye (FluxOR) flux as surrogate measurement for potassium into the cells with a FDSS-7000 kinetic plate reader (Hamamatsu Corp., Hamamatsu City, Japan). The hERG ion channel is transduced into mammalian cells (U2OS) using a baculovirus (Bacmam) construct harboring the hERG K+ ion channel. So far we screened LOPAC1280 library (Sigma), the NTP collection of 1408 compounds, and the NCGC Pharmaceutical Collection (NPC), in which many well defined HERG blockers are present. The rank order potencies of many of these compounds are similar to that of other HERG assays (membrane potential, Rb+ flux, patch clamp, etc). This quick and homogeneous assay is also found to be sensitive, specific, and robust.
Using the FluxORTM thallium flux assay, the activity of potassium channel using thallium dye (FluxOR) flux as surrogate measurement for potassium into the cells was measured in the U2OS cell line transduced with hERG K+ ion channel using a baculovirus (Bacmam) using Opti-MEM medium (Invitrogen) containing 2% fetal calf serum (FCS, HyCone) following loading buffer addition, compound treatment for around 10 minutes and finally adding stimulation buffer. The assay was performed in black clear Kalypsys 1536-well plates. In the screen, Astemizole was used as positive controls. Library compounds were measured for their ability to cause hERG channel blockage in the cell line, as reflected by a decrease in fluorescence intensity, in a concentration-dependent manner. […] AC50 values were determined from concentration-response data modeled with the standard Hill equation.
qHTS protocol for hERG-U2OS cellular assay
[Step] [Parameter] [Value] [Description]
1. Day 1: Replace medium in 70-80% confluent T225 flask with 2.5 mL of hERG-BacMam virus plus 12.5 mL of phosphate buffered saline (PBS) (corresponding roughly to a multiplicity of infection ratio of 100 virus particles/cell)
2. Incubation: 4 hrs @ room Temperature in Dark
3. Reagent; Remove virus; wash once with 25 ml DPBS
4. Reagent; 35 ml culture medium
5. Incubation; 37 °C overnight
6. Day2: Reagent; 3 uL; 2000 U2OS cells/well
7. Time; 4 hr; 37 °C incubation
8. Loading buffer; 1 uL; 0.7X;
9. Incubation: 1hr @ RT in Dark.
12. Time; 10min; 37 °C incubation
13. Read fluorescence Intensity on FDSS for 10 Sec with 1 sec interval
14. Reagent; 1 uL; stimulation buffer
15. Read fluorescence Intensity on FDSS for 2 min with 1 sec interval
16. Detection; Fluorescence Intensity; FDSS
As for `CO[C@@]12[C@H](COC(N)=O)C3=C(C(=O)C(C)=C(N)C3=O)N1C[C@@H]1N[C@@H]12`, the Potency result was “inactive”.
The result for `Cc1noc(NS(=O)(=O)c2ccc(N)cc2)c1C` reads “inactive”.
The result for `NC(=O)c1cccnc1` reads “inactive”; that for `CC(C)OC(=O)C(C(=O)OC(C)C)=C1SC=CS1`, “inactive”.
The result for `S=P(N1CC1)(N1CC1)N1CC1` reads “inactive”; that for `N[C@@H](C(=O)N[C@@H]1C(=O)N2C(C(=O)O)=C(Cl)CS[C@H]12)c1ccccc1`, “inactive”.
`CC(C)C1CCC(C(=O)N[C@H](Cc2ccccc2)C(=O)O)CC1` (stereo not given in full): the Potency result is “inactive”.
For the compound `CC(=O)CC(c1ccccc1)c1c(O)c2ccccc2oc1=O` (stereo not given), the Potency entry is “inactive”.
Turning to `CC[C@H](NC(C)C)[C@H](O)c1ccc(O)c2[nH]c(=O)ccc12`, the Potency entry was “inactive”.
As to `CC(C)(Sc1cc(C(C)(C)C)c(O)c(C(C)(C)C)c1)Sc1cc(C(C)(C)C)c(O)c(C(C)(C)C)c1`, the Potency entry is “inactive”.
In the case of `COc1c(N2CCNC(C)C2)c(F)cc2c(=O)c(C(=O)O)cn(C3CC3)c12` (stereo not given), the Potency result was “inactive”.
As for `O=C(O)c1cc(=O)[nH]c(=O)[nH]1`, the entry is “inactive”; as for `CCOC(=O)c1ccc(OC(=O)CCCCCN=C(N)N)cc1`, “inactive”; as for `CCOC(=O)c1ccc(C#Cc2ccc3c(c2)C(C)(C)CCS3)nc1`, 8.91 µM (active).
As for `CCN[C@H]1C[C@H](C)S(=O)(=O)c2sc(S(N)(=O)=O)cc21`, the entry is “inactive”; as for `CC(N)C12CC3CC(CC(C3)C1)C2` (stereo not given), “inactive”; as for `O=C(O)C1CCCN(CCC=C(c2ccccc2)c2ccccc2)C1` (stereo not given), 11.2 µM (active).
Regarding `CC1=NN(c2ccccc2)C(=O)C1`, the Potency result was “inactive”.
As for `Nc1nc(F)nc2c1ncn2[C@@H]1O[C@H](CO)[C@@H](O)[C@@H]1O`, the entry is “inactive”; as for `CCC(C)(C)c1ccc(CC(C)CN2C[C@@H](C)O[C@@H](C)C2)cc1` (stereo not given in full), 12.6 µM (active).
The result for `CC(C)(C#N)c1cc(Cn2cncn2)cc(C(C)(C)C#N)c1` reads “inactive”; that for `NC(=O)c1cccc(N)c1`, “inactive”; that for `O=C(O)c1cccnc1`, “inactive”.
Consider `OCc1ccc(-c2nn(Cc3ccccc3)c3ccccc23)o1`, for which the Potency entry is “inactive”.
As to `COC(=O)Nc1nc2ccc(C(=O)c3ccccc3)cc2[nH]1`, the Potency result was “inactive”.
As for `Cc1ccnc2c1NC(=O)c1cccnc1N2C1CC1`, the entry is “inactive”; as for `CC(C)Cn1cnc2c(N)nc3ccccc3c21`, “inactive”.
As for `C[C@]12C=CC(=O)C=C1CC[C@@H]1[C@@H]2C(=O)C[C@@]2(C)[C@H]1CC[C@]2(O)C(=O)CO`, the entry is “inactive”; as for `O=NN(CCCl)C(=O)NC1CCCCC1`, “inactive”; as for `O=c1oc2c(O)c(O)cc3c(=O)oc4c(O)c(O)cc1c4c23`, “inactive”.
For `O=c1cc(O)c(Cl)c[nH]1`, the Potency entry was “inactive”.
The result for `Cc1nnc(NS(=O)(=O)c2ccc(N)cc2)s1` reads “inactive”; that for `NC(=O)N1c2ccccc2CC(=O)c2ccccc21`, “inactive”.
As for `CN(Cc1cc(Br)cc(Br)c1N)C1CCCCC1`, the figure is 3.16 µM (active); as for `COc1nc(N)nc2c1ncn2[C@@H]1O[C@H](CO)[C@@H](O)[C@@H]1O`, “inactive”; as for `CN(CCOc1ccc(CC2SC(=O)NC2=O)cc1)c1ccccn1` (stereo not given), “inactive”.
As for `O=P(O)(O)C(O)(Cc1cccnc1)P(=O)(O)O`, the entry is “inactive”; as for `COC(c1ccccc1)(c1ccccc1)[C@H](Oc1nc(C)cc(C)n1)C(=O)O`, “inactive”.
Turning to `CCCCS(=N)(=O)CCC(N)C(=O)O` (stereo not given), the Potency entry was “inactive”.
As for `C[C@@H](NCCCc1cccc(C(F)(F)F)c1)c1cccc2ccccc12`, the figure is 11.2 µM (active).
